15 compounds from PubChem BioAssay (NCATS) can be followed below.

The nature of experiment [1]: qHTS of pediatric cancer cell lines to identify multiple opportunities for drug repurposing: Primary screen for DAOY cells (AID 1347090).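 For activity change, negative = cytotoxic: series mostly up to about 46 µM; plate controls were DMSO for no effect and bortezomib for full effect.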 Note: nearly all actives have a fitted effect of over 55% in size. The method in brief:
(§1)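 Cell viability, CellTiter-Glo luminescence; 500-1,000 cells/well, 8- or 11-point titration, 48 h compound exposure at 37 degrees C, 5% CO2. Controls: DMSO neutral, bortezomib 2.3 µM final as positive.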
(In general: In qHTS, concentration-response curves come from the screen itself.)

Experiment [2] can be described thus: qHTS of pediatric cancer cell lines to identify multiple opportunities for drug repurposing: Primary screen for SJ-GBM2 cells (AID 1347091).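 For activity change, negative = cytotoxic: plate controls were DMSO neutral control for no effect and bortezomib for full effect.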 The method in brief: as §1
Experiment [3] in a line: qHTS of pediatric cancer cell lines to identify multiple opportunities for drug repurposing: Primary screen for SK-N-MC cells (AID 1347093).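 For activity change, negative = cytotoxic: series mostly up to about 46 µM; plate controls were DMSO neutral control for no effect and bortezomib for full effect.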 An outline of the steps: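 Metabolically active cells were quantified by ATP-dependent luminescence (CellTiter-Glo, 15 min at room temperature) following 48 h treatment. Cells had been plated at 500-1,000 per well and settled for 5 h beforehand.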

Experiment [4] in a line: qHTS of pediatric cancer cell lines to identify multiple opportunities for drug repurposing: Primary screen for BT-37 cells (AID 1347094).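 For activity change, negative = cytotoxic: series mostly up to about 57 µM; plate controls were DMSO for no effect and bortezomib for full effect.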 The method in brief:
(§2)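 500-1,000 cells/well; 5 h pre-incubation 37 °C/5% CO2; compound pinned; 48 h; CellTiter-Glo, 15 min RT; luminescence. MIPE 11-pt from 0.78 nM, NPC 8-pt from 0.59 nM final. Bortezomib 2.3 µM final as positive control.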

Experiment [5] is described as follows: qHTS of pediatric cancer cell lines to identify multiple opportunities for drug repurposing: Primary screen for NB-EBc1 cells (AID 1347095).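 For activity change, negative = cytotoxic: plate controls were DMSO neutral control for no effect and bortezomib for full effect.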 An outline of the steps: as §2
The nature of experiment [6]: qHTS of pediatric cancer cell lines to identify multiple opportunities for drug repurposing: Primary screen for U-2 OS cells (AID 1347096).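 For activity change, negative = cytotoxic: plate controls were DMSO wells for no effect and bortezomib positive control wells for full effect.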 Note: nearly all actives have a fitted effect of over 50% in size. An outline of the steps:
(§3)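 Cells (500-1,000/well) rested 5 h, then received compounds for 48 h; metabolically active cells were measured by CellTiter-Glo luminescence. Final concentrations spanned up to 46 µM (MIPE, 11-point) or 0.59 nM-46 µM (NPC, 8-point) in primary screens, 11-point in follow-ups.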

Experiment [7] can be described thus: qHTS of pediatric cancer cell lines to identify multiple opportunities for drug repurposing: Primary screen for Saos-2 cells (AID 1347097). For activity change, negative = cytotoxic: % is set by controls: 0 for no effect and ±100 for the full control effect. Note: nearly all actives have a fitted effect of over 40% in size. The method in brief: as §2
Experiment [8] is described as follows: qHTS of pediatric cancer cell lines to identify multiple opportunities for drug repurposing: Primary screen for SK-N-SH cells (AID 1347098). For activity change, negative = cytotoxic: % is set by controls: 0 for no effect and ±100 for the full control effect. Note: nearly all actives have a fitted effect of over 65% in size. An outline of the steps:
as §3

A short description of experiment [9]: qHTS of pediatric cancer cell lines to identify multiple opportunities for drug repurposing: Primary screen for NB1643 cells (AID 1347099).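 For activity change, negative = cytotoxic: plate controls were DMSO neutral control for no effect and bortezomib positive control for full effect.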 Note: nearly all actives have a fitted effect of over 50% in size. The method in brief: as §2
The nature of experiment [10]: qHTS of pediatric cancer cell lines to identify multiple opportunities for drug repurposing: Primary screen for A673 cells (AID 1347092). For activity change, negative = cytotoxic: % is set by controls: 0 for no effect and ±100 for the full control effect. Note: nearly all actives have a fitted effect of over 45% in size. An outline of the steps:
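Luminescence from CellTiter-Glo, taken after 15 min at room temperature, served as the proxy for metabolically active cells following 48 h treatment. Both potency and efficacy were taken from curves fitted to the titration data.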

SMILES strings stand for the structures. Records with an inconclusive call do not appear. A number with no mark means an inactive call. Activity calls are given as the source filed them. Calls come from the whole dose curve; as a rule, active = well fitted curve in the direction sought with a large enough effect; inconclusive = small, poorly fitted or top-dose-only effect, or another doubt; inactive = no such curve, though single readings can be large; an effect the other way counts as inactive or inconclusive.
Potency is the fitted concentration of half-maximal effect.

As to `CN1C(CCl)Nc2cc(Cl)c(S(N)(=O)=O)cc2S1(=O)=O` (stereo not given), the Potency entry in experiment [1], in [2], in experiment [3], in [4], in [5] and in experiment [6] was “inactive” each time. In addition, the Potency result in experiment [7], in [8] and in experiment [9] was “inactive” each time.
For `Cc1cccc(C)c1NC(=O)CN1CCN(CCCC(c2ccc(F)cc2)c2ccc(F)cc2)CC1`, the Potency entry in [1], in experiment [10], in experiment [3], in experiment [4], in experiment [7] and in [8] was “inactive” each time. The Potency result in [9] is “inactive”. In experiment [2], the Potency is 21.1 µM (active).
Consider `Cc1ncc(CSSCc2cnc(C)c(O)c2CO)c(CO)c1O`, for which the Potency entry in [1], in experiment [2], in [3], in [4], in [5] and in experiment [6] was “inactive” each time. The Potency entry in [7], in experiment [8] and in experiment [9] was “inactive” each time.
On to `C[C@]12C=CC(=O)C=C1CC[C@@H]1[C@@H]2[C@@H](O)C[C@@]2(C)[C@H]1CC[C@]2(O)C(=O)CO`, for which the Potency entry in experiment [1], in [2], in experiment [10], in experiment [3], in [4] and in [8] was “inactive” each time. Moreover, the Potency entry in experiment [9] is “inactive”.
As to `CC1(C)O[C@@H]2[C@@H](CO[C@@]3(COS(N)(=O)=O)OC(C)(C)O[C@@H]23)O1`, the Potency result in [1], in experiment [2], in experiment [3], in [4], in [5] and in experiment [6] was “inactive” each time. In addition, the Potency entry in experiment [7], in experiment [8] and in experiment [9] was “inactive” throughout.
For the compound `CC(Cc1ccccc1)(NC(=O)CN)c1ccccc1` (stereo not given), the Potency entry in [1], in [2], in [3], in [4], in experiment [5] and in experiment [6] was “inactive” throughout. For the same compound, the Potency entry in [7], in [8] and in experiment [9] was “inactive” each time.
For `CC(C)n1nc(-c2cc3cc(O)ccc3[nH]2)c2c(N)ncnc21`, the Potency in experiment [1] was 4.22 µM (active); in experiment [2], 0.596 µM (active); in experiment [3], 0.299 µM (active); in [4] it was 1.1 µM (active); in experiment [5], 0.944 µM (active); in [6], 13.3 µM (active). Also, the Potency in [7] is 4.22 µM (active); in [8], 12.2 µM (active); in experiment [9], 21.1 µM (active).
Regarding `CCCCc1nc(Cl)c(CO)n1Cc1ccc(-c2ccccc2-c2nn[nH]n2)cc1`, the Potency entry in [1], in [2], in [10], in experiment [4], in [5] and in [6] was “inactive” throughout. Further, the Potency entry in experiment [7], in [8] and in [9] was “inactive” throughout.
For `CC(=O)O[C@]1(C(C)=O)CC[C@H]2[C@@H]3C[C@H](C)C4=CC(=O)CC[C@]4(C)[C@H]3CC[C@@]21C`, the Potency result in experiment [1], in experiment [2], in [4], in experiment [5], in [6] and in [9] was “inactive” throughout. Besides, the Potency in [3] was 33.5 µM (active).
As for `Nc1ccc(/C=C/c2ccc(N)cc2S(=O)(=O)O)c(S(=O)(=O)O)c1`, the activity change, negative = cytotoxic is 10% [at 0.597 µM] in experiment [1]; 4.37% [at 0.597 µM] in [2]; -3.26% [at 0.597 µM] in [3]; 22.8% [at 0.745 µM] in [4]; 25.1% [at 0.597 µM] in experiment [5]; 17% [at 0.597 µM] in experiment [6]. Besides, the activity change, negative = cytotoxic is 2.49% [at 0.597 µM] in experiment [7], 12.2% [at 0.741 µM] in experiment [8] and 24.7% [at 0.597 µM] in experiment [9].
`CCN(CC)C(=O)N1CCN(C)CC1`: the Potency entry in [1], in experiment [2], in [10], in experiment [3], in experiment [4] and in experiment [7] was “inactive” in each case. Besides, the Potency entry in experiment [8] and in experiment [9] was “inactive” each time.
Regarding `COc1cc(C=C2CCC/C(=C\c3ccc(O)c(OC)c3)C2=O)ccc1O`, the Potency in experiment [1] was 21.1 µM (active); in [2], 23.7 µM (active); in experiment [10] it was 0.266 µM (active); in [3], 0.335 µM (active); in experiment [4], 27.6 µM (active); in experiment [7] it was 23.7 µM (active). Besides, the Potency in experiment [8] was 15.4 µM (active).
In the case of `O=C1OCCN1/N=C/c1ccc([N+](=O)[O-])o1`, the Potency entry in experiment [1], in experiment [2], in experiment [3], in [4], in experiment [5] and in experiment [6] was “inactive” throughout. Also, the Potency result in [7] and in experiment [9] was “inactive” in each case.
`CC(=O)OCC(=O)[C@@]1(O)CC[C@H]2[C@@H]3CCC4=CC(=O)C=C[C@]4(C)[C@H]3[C@@H](O)C[C@@]21C`: the Potency result in experiment [1], in experiment [2], in experiment [10], in experiment [3], in experiment [4] and in experiment [7] was “inactive” each time. Further, the Potency entry in [8] and in [9] was “inactive” in each case.
For the compound `CCCCCCCCCCCCCCCCCC(=O)OCC(O)CO` (stereo not given), the Potency result in experiment [1], in experiment [2], in experiment [3], in experiment [4], in experiment [5] and in experiment [6] was “inactive” each time. The Potency result in [7], in experiment [8] and in [9] was “inactive” throughout.
